Pol eta inh-1: qHTS for Inhibitors of Polymerase Eta; DNA polymerase eta (Homo sapiens), Q9Y253; recombinant Pol eta, fluorescent DNA replication assay; Potency, µM (highest dose often 114 µM), most hits filed as inhibitors; actives 1.2% (n = 390,000)
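Pol eta at 10 nM preincubated with compounds 15 min at room temperature; reaction started with fluorescent substrate (50 nM final) and read kinetically at 0 and 10 min.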
Pol kappa inh-1: qHTS for Inhibitors of Polymerase Kappa; Potency, µM (series often up to 107 µM), hits mostly inhibitors; DNA polymerase kappa (Homo sapiens), Q9UBT6; purified Pol kappa, fluorescent DNA synthesis assay, 10 min; actives 0.53% (n = 400,000)
Target sequence (Q9UBT6 whole entry, looked up): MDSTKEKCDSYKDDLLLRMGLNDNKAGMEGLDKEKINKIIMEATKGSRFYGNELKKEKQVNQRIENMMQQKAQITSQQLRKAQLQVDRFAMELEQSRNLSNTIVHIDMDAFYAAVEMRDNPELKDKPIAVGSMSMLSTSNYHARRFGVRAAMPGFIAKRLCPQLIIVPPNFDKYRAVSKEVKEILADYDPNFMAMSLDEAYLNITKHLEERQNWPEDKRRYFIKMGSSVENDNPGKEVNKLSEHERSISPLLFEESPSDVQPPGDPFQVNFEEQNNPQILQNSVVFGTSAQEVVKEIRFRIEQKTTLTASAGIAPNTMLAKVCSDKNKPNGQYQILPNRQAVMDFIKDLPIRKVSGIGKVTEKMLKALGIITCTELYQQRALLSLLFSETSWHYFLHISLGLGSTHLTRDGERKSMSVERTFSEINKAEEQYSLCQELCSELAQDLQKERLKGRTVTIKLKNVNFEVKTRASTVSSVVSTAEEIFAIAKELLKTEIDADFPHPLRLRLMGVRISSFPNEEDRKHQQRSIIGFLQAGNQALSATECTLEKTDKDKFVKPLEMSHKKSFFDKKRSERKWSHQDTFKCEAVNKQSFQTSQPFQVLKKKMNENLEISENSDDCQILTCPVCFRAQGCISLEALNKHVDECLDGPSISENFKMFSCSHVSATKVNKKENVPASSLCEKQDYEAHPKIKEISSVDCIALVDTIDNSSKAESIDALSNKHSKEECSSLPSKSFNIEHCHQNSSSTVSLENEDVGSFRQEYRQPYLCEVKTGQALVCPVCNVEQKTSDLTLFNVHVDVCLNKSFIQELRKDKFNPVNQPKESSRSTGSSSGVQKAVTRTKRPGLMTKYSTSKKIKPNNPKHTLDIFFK
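Activity was followed as the change in fluorescence between reads at 0 and 10 min after starting the reaction with 50 nM substrate. Beforehand, 10 nM polymerase had been preincubated with compound for 15 min at room temperature.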
POLI inh: qHTS for Inhibitors of Polymerase Iota; DNA polymerase iota (Homo sapiens), Q9UNA4; Pol iota fluorescent replication assay, 10 min; Potency, µM (doses to about 115 µM), usual class: inhibitors; actives 1% (n = 390,000); AID 588590, 2011
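Pol iota at 10 nM preincubated 15 min with compounds at room temperature; reaction started with fluorescent substrate, 50 nM final. Fluorescence read kinetically at 0 and 10 min; buffer-only wells as negative control.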
WRN inhibitor: qHTS for Inhibitors of WRN Helicase | Bifunctional 3'-5' exonuclease/ATP-dependent helicase WRN (Homo sapiens), Q14191 | WRN helicase unwinding, fluorescent forked duplex, kinetic | Potency, µM (doses to about 114 µM), usual class: inhibitors | actives 0.46% (n = 360,000) | AID 651768, 2012; note: nearly all actives have a fitted effect of over 55% in size
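Enzyme (20 nM final) and test compound sit together 15 min at room temperature before substrate addition. Substrate is a single-forked duplex oligonucleotide (100 nM) labelled with fluorophore and quencher, with 2 mM ATP; helicase unwinding raises red fluorescence, read kinetically.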
FEN1 inhibitor: qHTS Assay for the Inhibitors of Human Flap endonuclease 1 (FEN1). Potency, µM (highest dose often 114 µM), actives largely listed as inhibitors. Recombinant FEN1 flap cleavage, fluorescence, 15 min. actives 0.35% (n = 390,000). P39748; note: nearly all actives have a fitted effect of over 65% in size
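Read-out was taken twice, immediately and after 15 min, following addition of 50 nM substrate to 10 nM FEN1 that had sat with test compound for 15 min at room temperature. Curves came from a four-parameter Hill model.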
POLB inh: qHTS Assay for Inhibitors of DNA Polymerase Beta | Pol beta primer extension/strand displacement, fluorescence kinetic | Potency, µM (series often up to 114 µM), usual class: inhibitors | actives 1.3% (n = 340,000)
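10 nM enzyme + cpd, 15 min RT; start with substrate 50 nM final; read 0 min and after 10 min RT. Corrected, normalized data; 4-parameter Hill curve fit.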
GALK confirm: Confirmation Assay for Inhibitors of Human Galactokinase (GALK). actives 70% (n = 150). purified GALK, Kinase-Glo ATP depletion luminescence. Potency, µM (highest dose often 115 µM), actives largely listed as inhibitors. shares compounds with Pol eta inh-1
Redox cycling: Confirmatory Assay for Inhibitors of Human Galactokinase (GALK): Phenol-HRP redox assay counterscreen; shares compounds with Pol eta inh-1; Phenol red-HRP H2O2 redox cycling, absorbance 600 nm; Potency, µM (doses to about 115 µM), most hits filed as inhibitors; actives 40% (n = 150); AID 2035, 2009
HEK293 viability: Secondary Assay for Inhibitors of Human Galactokinase (GALK): HEK-293 Cell Viability Assay; shares compounds with Pol eta inh-1; HEK-293 viability, ATP luminescence (CellTiter-Glo), 24/48 h; Potency, µM (series often up to 46.1 µM), most hits filed as inhibitors; actives 10% (n = 170); AID 2547, 2010
Pol kappa inh-2: qHTS for Inhibitors of Polymerase Kappa: Confirmatory Assay for Cherry-picked Compounds; shares compounds with Pol eta inh-1; purified Pol-kappa, fluorescent strand-displacement substrate; Potency, µM, actives largely listed as inhibitors; actives 76% (n = 920); AID 720501, 2013
Pol eta inh-2: qHTS for Inhibitors of Polymerase Eta: Confirmatory Assay for Cherry-picked Compounds | shares compounds with Pol eta inh-1 | Pol eta primer extension, TAMRA/BHQ fluorescence, 10 min | Potency, µM, hits mostly inhibitors | actives 64% (n = 2,600) | AID 720502, 2013
Each line names hits and unclear results; the compound was inactive in the other large screens (follow-up assays come after a bar, where shown). Only some compounds are listed: those with a hit (about 2.4% of all), similar ones and a draw of the others. Calls come from the whole dose curve; as a rule, active = well fitted curve in the direction sought with a large enough effect; inconclusive = small, poorly fitted or top-dose-only effect, or another doubt; inactive = no such curve, though single readings can be large; an effect the other way counts as inactive or inconclusive.

CC(C)OC(=O)c1c(NC(=O)c2cc3nc(-c4ccccc4)cc(C(F)(F)F)n3n2)sc2c1CCCC2	none (no result: WRN inhibitor)
COC(=O)c1ccc(NS(=O)(=O)c2ccc3[nH]c(=O)oc3c2)cc1	Pol eta inh-1 25µM, Pol kappa inh-1 inconclusive, POLI inh 45µM, POLB inh 35µM | Pol eta inh-2 inconclusive
c1csc(Cc2nn3c(-c4n[nH]c5c4CCC5)nnc3s2)c1	Pol eta inh-1 11µM, POLI inh inconclusive, POLB inh 28µM | Pol eta inh-2 inconclusive
COc1ccc(/C=N\NC(=O)c2ccc([N+](=O)[O-])c(C)c2)cc1COc1ccccc1C(N)=O	WRN inhibitor inconclusive, FEN1 inhibitor 79µM, POLB inh inconclusive | Pol kappa inh-2 38
Cc1cccc(CNC(=O)C2CCN(c3nc4ccc(Cl)cc4[nH]3)CC2)c1	none (no result: WRN inhibitor)
O=C(c1cccnc1)N1C2C=CC(C2)C1(C(F)(F)F)C(F)(F)F (stereo unspecified)	Pol eta inh-1 14.1µM, POLI inh inconclusive, WRN inhibitor inconclusive, POLB inh 39.8µM | Pol eta inh-2 inconclusive
Cc1cc(S(=O)(=O)Nc2nc(CN3CCOCC3)nc3sc4c(c23)CCC4)cc(C)c1C	Pol eta inh-1 18µM, Pol kappa inh-1 inconclusive, POLI inh 25µM, WRN inhibitor inconclusive (no result: POLB inh) | Pol kappa inh-2 inconclusive | Pol eta inh-2 inconclusive
CC(C)OCCCN1C(=O)c2[nH]nc(-c3ccccc3O)c2C1c1ccc(OCc2ccccc2)cc1 (stereo unspecified)	POLB inh inconclusive (no result: WRN inhibitor)
Brc1ccc(C2C=Cc3ccccc32)cc1 (stereo unspecified)	none (no result: Pol eta inh-1, WRN inhibitor, POLB inh)
O=C(Nc1nnc(-c2ccccc2F)s1)C1CCCO1 (stereo unspecified)	Pol eta inh-1 14.1µM, Pol kappa inh-1 inconclusive, POLI inh 50.1µM, POLB inh 31.6µM | Pol eta inh-2 inconclusive
O=C(Nc1nnc(S(=O)(=O)N2CCCc3ccccc32)s1)c1cccc(Cl)c1	Pol eta inh-1 inconclusive (no result: WRN inhibitor)
CCCCC(=O)NC(=S)Nc1cccc(C(=O)O)c1	none
COc1ccc(C/C(O)=C(\C#N)c2nc3ccccc3s2)cc1	none | GALK confirm 42.1µM | Redox cycling inactive | HEK293 viability inactive

Compound activity from PubChem.
